# Measurements from PubChem BioAssay (Tox21).
# Where “and” joins values, the source holds several entries; their conditions need not be identical. Equal entries are not always repeated. Inconclusive results are not listed. A call without a number means that no potency is given here. The source holds several records for some structures; these can differ, active in one and inactive in another. Calls of active or inactive are those of the source. Calls come from the whole dose curve; as a rule, active = well fitted inhibition curve with a large enough effect in the repeat runs; inconclusive = weak or mixed curves; inactive = no such curve, though single readings can be large or run the other way.
# Target: Cytochrome P450 2D6 (Homo sapiens) (UniProt P10635)
# Assay: Cytochrome P450 Family 2 Subfamily D Member 6 (CYP2D6) small molecule antagonists: luciferase reporter qHTS assay (AID 1671196); note: nearly all actives have a fitted effect of over 50% in size
# Details: P450-Glo CYP2D6 enzyme assay, luciferin luminescence, 1 h; series mostly up to 115 µM
# Text: U.S. Tox21 Program National Center for Advancing Translational Sciences [NCATS] U.S. Environmental Protection Agency [EPA] National Institutes of Environmental Health Sciences [NIEHS] National Toxicology Program [NTP] U.S. Food and Drug Administration [FDA] Tox21 Assay Overview: Cytochrome P450 (CYP) enzymes are membrane-bound hemeproteins that play a key role in metabolism of drugs and xenobiotics. Evaluation of the effect of chemicals on CYP isozymes is useful to minimize the adverse drug reactions and toxicities in drug development process. Tox21 chemicals were tested for their effect on CYP enzyme activities by using P450-Glo (TM) screening systems (Promega Corporation, Madison, WI). These systems provide a luminescent method containing proluciferin substrates and are converted to luciferin products by CYP isozymes. The luciferin products formed are detected with a luciferin detection reagent, and the amount of light produced is proportional to CYP activity. P450-Glo (TM) CYP2D6 screening system (Catalog. No. V9890) was used to detect the compounds that interfere in CYP2D6 activity.
# Tox21 Assay Protocol Summary: Two ul of enzyme-substrate mix was dispensed into medium binding white/solid 1536-well plates (Greiner Bio-One North America Inc., Monroe, NC) using a BioRaptr Flying Reagent Dispenser (FRD, Beckman Coulter, Brea, CA). […] The assay plates were incubated at room temperature for 10 min. Then 2 ul of NADPH regeneration solution was added to each well of the assay plates using an FRD and incubated at room temperature for 1 h. The reaction was stopped by adding 4 ul of detection reagent using an FRD and after 20 min incubation at room temperature the luminescence signal was measured using a ViewLux plate reader (Perkin Elmer, Shelton, CT). Data were expressed as relative luminescence units.
# Potency is the fitted concentration of half-maximal effect.
# Chain of Cytochrome P450 2D6 (Homo sapiens) (P10635 whole entry, looked up): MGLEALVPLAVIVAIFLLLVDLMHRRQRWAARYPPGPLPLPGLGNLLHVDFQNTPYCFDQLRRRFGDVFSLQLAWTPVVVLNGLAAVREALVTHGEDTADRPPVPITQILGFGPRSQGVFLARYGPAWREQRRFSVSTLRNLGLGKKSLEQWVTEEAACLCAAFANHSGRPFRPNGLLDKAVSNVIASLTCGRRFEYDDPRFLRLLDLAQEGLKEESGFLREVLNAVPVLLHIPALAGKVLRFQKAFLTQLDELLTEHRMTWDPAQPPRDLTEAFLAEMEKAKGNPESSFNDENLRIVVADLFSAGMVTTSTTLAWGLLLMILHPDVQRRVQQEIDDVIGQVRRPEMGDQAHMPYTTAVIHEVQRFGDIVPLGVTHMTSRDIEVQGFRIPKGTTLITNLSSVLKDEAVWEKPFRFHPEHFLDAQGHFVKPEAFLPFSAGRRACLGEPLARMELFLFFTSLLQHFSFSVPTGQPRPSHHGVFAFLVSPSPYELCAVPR
row,Structure (SMILES),Potency
1,CNC(=O)Oc1cccc2c1OC(C)(C)C2,inactive
2,O=C(O)CF,inactive
3,CN(C)c1nc(=O)n(C2CCCCC2)c(=O)n1C,inactive
4,Cn1c(-c2ccccc2)cc(-c2ccccc2)[n+]1C,502 nM (active) and 1 µM (active)
5,CNC(=O)CSP(=S)(OC)OC,inactive and 35.5 µM (active)
6,CCCCOCCOC(C)=O,inactive
7,Cc1ccc([N+](=O)[O-])cc1,inactive
8,CC(C)=CC1C(C(=O)OCc2cccc(Oc3ccccc3)c2)C1(C)C (stereo not given),39.9 µM (active) and inactive
9,CC(C)=CC1C(C(=O)OCN2C(=O)C3=C(CCCC3)C2=O)C1(C)C (stereo not given),22.4 µM (active) and 15.5 µM (active)
10,N#CCCCCC#N,inactive
11,CCN(CC)C(=O)C(C)Oc1cccc2ccccc12 (stereo not given),inactive
12,COP(=S)(OC)Oc1ccc(Sc2ccc(OP(=S)(OC)OC)cc2)cc1,63.3 µM (active) and inactive
13,Nc1ccc2ccccc2c1,24.3 µM (active) and 15.9 µM (active)
14,Cc1ccc(N=CN(C)C=Nc2ccc(C)cc2C)c(C)c1,31.9 µM (active) and 35.6 µM (active) and 27.5 µM (active)
15,CC(C)(C#N)N=NC(C)(C)C#N,inactive
16,C=CC(Cl)CCl (stereo not given),inactive
17,COP(=S)(OC)Oc1ccc(S(=O)(=O)N(C)C)cc1,35.6 µM (active)
18,COc1ccc(C=O)cc1OC,inactive
19,ClCc1ccccn1,39.2 µM (active)
20,C=C(C)C#N,inactive

row,Structure (SMILES),Potency
1,CSc1nc(NC(C)C)nc(NC(C)C)n1,inactive
2,COP(=O)(NC(C)=O)SC (stereo not given),inactive
3,CN(C)P(=O)(N(C)C)N(C)C,inactive
4,CC[n+]1c(-c2ccccc2)c2cc(N)ccc2c2ccc(N)cc21,562 nM (active) and 2.19 µM (active)
5,ClC(Cl)=C(Cl)C(Cl)=C(Cl)Cl,inactive
6,Brc1ccc(Br)cc1,inactive
7,OCCOCCO,inactive
8,CCNc1nc(Cl)nc(NC(C)(C)C#N)n1,inactive
9,Clc1cccc(Cl)c1,inactive
10,CCC1(c2ccc(N)cc2)CCC(=O)NC1=O (stereo not given),inactive
11,CCOP(=O)(OCC)OCC,inactive
12,Cc1cc(Cl)ccc1N=CN(C)C,35.6 µM (active)
13,CCOP(=S)(OCC)SCSC(C)(C)C,inactive
14,CCOS(=O)(=O)OCC,inactive
15,CC(C)(O)C#N,inactive
16,O=S(=O)(O)C(F)(F)C(F)(F)C(F)(F)C(F)(F)C(F)(F)C(F)(F)C(F)(F)C(F)(F)F,inactive
17,O=C1C(Cl)=C(Cl)C(=O)c2ccccc21,17.9 µM (active) and 17.8 µM (active)
18,Clc1ccc(C(Cl)(Cl)Cl)cc1,inactive
19,OC(c1ccc(Cl)cc1)(c1cncnc1)c1ccccc1Cl (stereo not given),36.2 µM (active) and 35.6 µM (active)
20,C[N+](C)(C)CC(=O)[O-],inactive
